Test results reported in PubChem BioAssay AID1851 (National Center for Advancing Translational Sciences (NCATS), 2009).
Out of some 16,000 compounds screened, about 5,800 (36%) were called active. About 23% were inconclusive and are not listed. Calls come from the whole dose curve; as a rule, active = well fitted curve in the direction sought with a large enough effect; inconclusive = small, poorly fitted or top-dose-only effect, or effect the other way; inactive = no such curve, though single readings can be large or run the other way. This is one part of the list. Square brackets hold non-standard residues; d marks the D form. Peptide text beside a SMILES is read from it.

Target: Cytochrome P450 2C19 (Homo sapiens) (UniProt P33261)
Sequence (P33261 whole entry, looked up): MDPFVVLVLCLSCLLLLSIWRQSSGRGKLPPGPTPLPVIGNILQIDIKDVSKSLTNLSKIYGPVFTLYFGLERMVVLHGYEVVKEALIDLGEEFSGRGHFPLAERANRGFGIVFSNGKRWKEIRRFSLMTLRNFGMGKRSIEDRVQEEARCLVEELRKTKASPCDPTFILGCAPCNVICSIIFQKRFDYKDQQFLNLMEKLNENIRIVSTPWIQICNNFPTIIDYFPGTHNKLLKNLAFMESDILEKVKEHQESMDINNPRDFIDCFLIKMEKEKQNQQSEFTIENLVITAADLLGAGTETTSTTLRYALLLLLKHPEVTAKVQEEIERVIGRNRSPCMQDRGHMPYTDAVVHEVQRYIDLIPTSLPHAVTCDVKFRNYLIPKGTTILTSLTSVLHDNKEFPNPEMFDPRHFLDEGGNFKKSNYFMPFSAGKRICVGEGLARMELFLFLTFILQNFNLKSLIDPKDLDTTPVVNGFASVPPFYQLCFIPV
Experiment: Cytochrome panel assay with activity outcomes
Details: recombinant CYP, pro-luciferin dealkylation, luminescence, p450-cyp2c19; series mostly up to 57.1 µM
% is set by controls: 0 for no effect and ±100 for the full control effect.

Structure (SMILES) | AC50 | activity, negative = inhibition
CCCCn1c(SCC(N)=O)nc2ccc(N3CCOCC3)cc2c1=O | inactive | 
COc1cccc2c(=O)c(C(=O)NCc3cccs3)c[nH]c12 | 7.94 µM (active) | 
Cc1cc(NC(=O)Nc2ccc(N(C)C)cc2)c2cc(F)cc(F)c2n1 | 15.8 µM (active) | 
CCCCOc1cc(C[C@@H]2CNC(=O)N2)ccc1OC | inactive | 
Cn1cc(-c2nc3cnc(N4CCNCC4)nc3n(-c3ccccc3)c2=O)c2ccccc21 | inactive | 
CCn1c(/C=C2/C(=O)N(C)c3ccccc32)nc2ccccc2c1=O | 15.8 µM (active) | 
CCOC(=O)CSc1nc2ccccc2c(=O)n1CC1CCC(C(=O)NCc2ccco2)CC1 (configuration not stated) | 7.08 µM (active) | 
CCN(C(=S)Nc1ccccc1F)C1CCCCC1 | 3.98 µM (active) | 
NC(=O)/C(=C\c1ccncc1)c1cccc2ccccc12 | 2.51 µM (active) | 
NCCNC(=O)c1ccc(Cl)cc1 | inactive | 
CN1CCN(c2ncc3ncc(=O)n(CCc4ccccc4)c3n2)CC1 | 6.31 µM (active) | 
O=C(CSc1nnc(-c2ccccc2)n1-c1ccccc1)c1cccs1 | 0.631 µM (active) | 
COc1ccc2c(C=Nc3c(C)n(C)n(-c4ccccc4)c3=O)c(O)n(Cc3ccco3)c(=O)c2c1 | 10 µM (active) | 
COc1ccc2c(c1)N(CC[C@H]1CCCCN1C)c1ccccc1S2 |  | -12% [at 11.4 µM] (inactive)
C[C@H]1CN(CCO)CCN1c1ccccc1 |  | 34.1% [at 11.4 µM] (inactive)
COc1ccc2ccccc2c1/C=C\C(=O)c1ccccc1 | 0.316 µM (active) | 
CN(C)c1ccc(O)c2c1C[C@H]1C[C@H]3[C@@H](N(C)C)C(=O)C(C(N)=O)=C(O)[C@]3(O)C(=O)C1=C2O | inactive | 
COc1ccccc1-c1ccc2ncnc(Nc3ccccc3)c2c1 | 5.01 µM (active) | 
Cc1ccccc1-c1nccc(NCc2cccnc2)n1 | 5.01 µM (active) | 
O=C(CSCc1ccc(Cl)cc1)Nc1nccs1 | 2.51 µM (active) | 
CCOC(=O)N1CCN(C(=O)CCn2nc(-c3ccccc3)ccc2=O)CC1 | inactive | 
Cc1nc(SCC(=O)NCCc2ccccc2)c2oc3ccccc3c2n1 | 0.178 µM (active) | 
O=C(Nc1nnc(C2CC2)s1)c1cc(S(=O)(=O)N2CCN(c3ccccc3)CC2)ccc1Cl | 7.08 µM (active) | 
CN1CCN(CC(=O)N2c3ccccc3C(=O)Nc3cccnc32)CC1 | inactive | 
CCOC(=O)CC(=O)CSc1nnc2c(n1)[nH]c1ccccc12 | 14.1 µM (active) | 

Structure (SMILES) | AC50 | activity, negative = inhibition
O=C1CSC(c2ccccn2)N1c1ccc(Cl)c(Cl)c1 (configuration not stated) | 3.55 µM (active) | 
Cc1cc(O)c(C(C)C)cc1CN1CCCCC1 |  | 32.6% [at 11.4 µM] (inactive)
CC(=O)[C@@H]1CC[C@@H]2[C@@H]3C[C@H](C)C4=CC(=O)CC[C@@]4(C)[C@H]3[C@H](O)C[C@]21C |  | -13.1% [at 25.6 µM] (inactive)
CN1C(=O)C(CC(N)=O)N(NC(=O)c2ccc(Cl)cc2)C1=S (configuration not stated) | inactive | 
N#CCCn1c(=O)cnc2cnc(Oc3ccccc3)nc21 | inactive | 
C[C@@H](CNC(N)=O)NC(N)=O |  | 25.4% [at 11.4 µM] (inactive)
COc1cc(/C=C/C(=O)O)cc(S(=O)(=O)NCCCO)c1OC | inactive | 
FC(F)(F)c1ccccc1-c1cncnc1NCc1cccs1 | 20 µM (active) | 
Cn1c(SCC(=O)Nc2ccccc2)nc(O)cc1=O | 22.4 µM (active) | 
O=C(OCCN1CCCCC1)c1c[nH]c2ccccc12 | inactive | 
CC(C)(Oc1ccc(CCNC(=O)c2ccc(Cl)cc2)cc1)C(=O)O |  | -13.4% [at 25.6 µM] (inactive)
CCNc1ncc2nc(-c3ccccc3)c(=O)n(Cc3cccs3)c2n1 | inactive | 
COc1ccccc1N1CCN(C(=O)C(NS(=O)(=O)c2cccs2)c2ccccc2)CC1 (configuration not stated) | 3.16 µM (active) | 
O=C(NCc1ccc(Cl)cc1)c1ccc(Cl)cc1[N+](=O)[O-] | 1.26 µM (active) | 
O=C(Cc1ccccc1[N+](=O)[O-])NCc1ccccc1Cl | 31.6 µM (active) | 
Cc1cccc(OC2(c3ccccc3)OC(=O)c3ccccc32)c1C (configuration not stated) | 2.51 µM (active) | 
CN[C@@H]1NC(=O)c2ccccc2N1Cc1ccc(F)cc1 |  | -2.68% [at 11.4 µM] (inactive)
FC(F)(F)c1ccccc1-c1nccc(NCc2cccs2)n1 | 2 µM (active) | 
CC(C)(C)CC(C)(C)c1ccc(OCOCCOCCO)c(Cc2cc(C(C)(C)CC(C)(C)C)cc(Cc3cc(C(C)(C)CC(C)(C)C)ccc3OCOCCOCCO)c2OCOCCOCCO)c1 | inactive | 
Cc1c(C)c2c(c(C)c1O)CC[C@@](C)(C(=O)O)O2 |  | 9.1% [at 25.6 µM] (inactive)
Cc1noc(C)c1C(=O)N1CCC[C@@]2(CCN(C(=O)NC(C)C)C2)C1 | inactive | 
O=c1c(-c2nnc(SCc3ccc(Cl)cc3Cl)o2)cccn1Cc1ccccc1 | 1.26 µM (active) | 
CS(=O)(=O)Nc1cccc(-c2nc(Nc3ccccc3)c3ccccc3n2)c1 | 10 µM (active) | 
CC(=O)OCCCN1c2ccccc2Nc2nnc(-c3ccccc3)cc21 | 7.08 µM (active) | 
N#C/C(=C/c1cccc(C(F)(F)F)c1)c1nc(CCN2C(=O)c3ccccc3C2=O)cs1 | 3.16 µM (active) | 

Structure (SMILES) | AC50 | activity, negative = inhibition
Cc1nn(C)cc1C(C(=O)NC1CCCCC1)N(C(=O)Cc1cccs1)c1ccc(C(C)C)cc1 (configuration not stated) | 7.94 µM (active) | 
N#CC(c1ccccc1F)(c1ncc(C(F)(F)F)cc1Cl)N1CCOCC1 (configuration not stated) | 11.2 µM (active) | 
Cn1c(SC2=CS(=O)(=O)c3ccccc32)nc2ccccc21 | 17.8 µM (active) | 
CC(=O)N1CCC2(CCN(Cc3nccs3)CC2)CC1 | inactive | 
c1ccc(-c2nc(-c3cccs3)[nH]c2-c2ccccc2)cc1 | 6.31 µM (active) | 
O=C1C[C@H]2C(=O)[C@@H]1[C@@H](C(=O)O)[C@H]2C(=O)O |  | -11.8% [at 11.4 µM] (inactive)
O=C1CC(c2ccccc2)Cc2nc(N3CCc4ccccc4C3)ncc21 (configuration not stated) | 3.98 µM (active) | 
O=C(O)C1=CCCNC1 | inactive | 
COCc1nnc(NC(=O)CCN2C(=O)c3ccccc3C2=O)s1 | inactive | 
O=C(Nc1ccc(S(=O)(=O)N2CCCCC2)cc1)c1ccc(CN2CCc3ccccc3C2)cc1 | 7.94 µM (active) | 
Cc1ccc(S(=O)(=O)N(C)c2cc(S(=O)(=O)N3CCC(C)CC3)c(C)cc2C)cc1 | 3.16 µM (active) | 
COc1ccc(Oc2c(Cl)cnn(-c3ccccc3)c2=O)cc1 | 2.24 µM (active) | 
CC(C)(C)c1cc(Br)c(O)c(CN(Cc2cc(C(C)(C)C)cc(Br)c2O)C2CCCCC2)c1 | 0.631 µM (active) | 
Cn1nc(C(F)(F)F)c(C(=O)Nc2ccc(F)cc2F)c1Sc1cccc(C(F)(F)F)c1 | 0.501 µM (active) | 
CCCNC(=O)OC[C@@H]1O[C@H](c2ccccc2)C=C[C@@H]1Oc1ccc(OC)cc1 |  | -44.8% [at 11.4 µM] (inactive)
FC(F)(F)c1ccccc1-c1ccc2ncnc(NCc3cccs3)c2c1 | 3.16 µM (active) | 
Cc1noc(C)c1-c1nccc(N(C)C)n1 | inactive | 
CCOc1ccc2c(ccc(/C=C\c3cc(C)c4cccnc4c3O)[n+]2C)c1 |  | 27.7% [at 11.4 µM] (inactive)
CC[C@@]12CCCN3CCc4c(n(c5ccccc45)[C@](O)(C(=O)OC)C1)[C@H]32 | inactive | 
COc1ccc2[nH]cc(CCNc3ccnc(-c4ccoc4)n3)c2c1 | 0.501 µM (active) | 
CC1=NN(c2ccc(C)cc2C)C(=O)C1C(c1ccccc1)C1C(=O)N(c2ccc(C)cc2C)N=C1C (configuration not stated) | 4.47 µM (active) | 
CNC[C@H](O)[C@H](O)[C@H](O)[C@H](O)CO |  | 16.6% [at 25.6 µM] (inactive)
Nc1ccc(S(=O)(=O)NCc2nccs2)cc1 | 0.0794 µM (active) | 
COc1cccc(Nc2ncc(C(=O)O)c3ccccc23)c1 | inactive | 
CCOC(=O)n1c(=O)n(Cc2c(Cl)cccc2Cl)c2ccccc21 | 2 µM (active) | 

Structure (SMILES) | AC50 | activity, negative = inhibition
COc1ccc(NC(=O)CCNS(=O)(=O)c2ccc3c(c2)c(=O)n(C)c(=O)n3C)cc1 | inactive | 
O=C(Nc1cccc(NC(=O)c2ccc(-c3cccc(Br)c3)o2)c1)c1ccco1 | 2.51 µM (active) | 
O=C(O)/C(=C\c1ccncc1)c1cccc2ccccc12 | 2.51 µM (active) | 
O=c1c2ccccc2nnn1CSc1nnnn1-c1ccccc1 | 7.94 µM (active) | 
Cc1cc(C)cc(C(=O)N(C)[C@H](Cc2ccc(-c3ccccc3)cc2)C(=O)N[C@@H](Cc2c[nH]c3ccccc23)C(=O)O)c1 | 10 µM (active) | 
CC1CCN(CC(=O)Nc2cccc([N+](=O)[O-])c2)CC1 | 4.47 µM (active) | 
CC(C)CN(CC(C)C)C1=N/C(=C\c2ccco2)C(=O)N1c1ccccc1 | 2.82 µM (active) | 
N[C@H](CO)C(=O)NCC(=O)O (H-[dS]-Gly-OH) |  | 19% [at 11.4 µM] (inactive)
N#CC(c1ccc(Cl)cc1)(c1ncc(C(F)(F)F)cc1Cl)N1CCOCC1 (configuration not stated) | 11.2 µM (active) | 
CN(C)CCNC(=O)C(C(=O)c1ccc(F)cc1)n1ccccc1=O (configuration not stated) | inactive | 
O=CN1CCN(C[C@H](O)CN2CCCCC2)CC1 |  | 10.2% [at 11.4 µM] (inactive)
CN(c1ccc(C(=O)NC2CC3CCC2C3)cc1)S(C)(=O)=O (configuration not stated) | inactive | 
NCCCCCCCCCCNS(=O)(=O)c1cccc2c(Cl)cccc12 | 0.0794 µM (active) | 
O=C(Oc1ccccc1)N1CCC2(CCCN(c3cccc(-c4ccccc4)c3)C2)CC1 | inactive | 
CC(C)[C@H](CO)Nc1nc(Nc2cc(N)cc(Cl)c2)c2ncn(C(C)C)c2n1 | inactive | 
COc1ccc(-c2nnc(SCc3cccc(C)c3)n2N)cc1 | 2.51 µM (active) | 
Cc1ccnc(NS(=O)(=O)c2ccc(N=[N+]=[N-])cc2)n1 |  | 39.6% [at 11.4 µM] (inactive)
OC(CCCN1CCCCC1)(c1ccccc1)c1ccccc1 | inactive | 
O=S1(=O)CCN(c2ccccc2CC(c2c[nH]c3ccccc23)c2c[nH]c3ccccc23)CC1 | 3.16 µM (active) | 
COc1ccccc1CNc1ccnc(-c2cccc(C#N)c2)n1 | 3.98 µM (active) | 
COc1ccc(NC(=O)N2CC[C@@]3(CCCN(C(=O)c4cccn4C)C3)C2)cc1 | inactive | 
COc1cccc(NC(=S)N(CCc2nc3cc(C)c(C)cc3[nH]2)Cc2cccnc2)c1 | 3.98 µM (active) | 
